We go through 15 compounds from PubChem BioAssay.

A short description of assay [1]: growth inhibition of DIPG glioma cells, dose response, cell-based, SU-DIPG-XIII, MIPE4.0, CellTiter-Glo, qHTS (AID 1347061; cut-off not given, nearly all actives have AC50 up to about 37 µM;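 further: cells exposed to compound for 48 hours before readout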). The following applies: SU-DIPG-XIII viability, CellTiter-Glo ATP luminescence.
Assay [2] in a line: growth inhibition of DIPG glioma cells, dose response, cell-based, JHH-DIPG-1, MIPE4.0, CellTiter-Glo, qHTS (AID 1347062; cut-off not given, nearly all actives have AC50 up to about 27 µM;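 on AC50: cells exposed to compound for two days before readout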). The following applies: JHH-DIPG-1 viability, CellTiter-Glo ATP luminescence.
Assay [3] in a line: growth inhibition of DIPG glioma cells, dose response, cell-based, SU-DIPG-IV, MIPE4.0, CellTiter-Glo, qHTS (AID 1347063; cut-off not given, nearly all actives have AC50 up to about 30 µM;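 further: compound exposure lasted 48 hours before the viability readout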). The following applies: SU-DIPG-IV viability, CellTiter-Glo ATP luminescence.
Assay [4] is described as follows: growth inhibition of DIPG glioma cells, dose response, cell-based, SU-DIPG-XIII, MIPE5.0, CellTiter-Glo, qHTS (AID 1347064; cut-off not given, nearly all actives have AC50 up to about 23 µM;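 on AC50: cells exposed to compound for 48 hours before the viability read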). Conditions: SU-DIPG-XIII viability, CellTiter-Glo ATP luminescence.
Assay [5] in a line: viability loss in pontine glioma line – cell-based, SU-DIPG-XXV, MIPE5.0, CellTiter-Glo, qHTS, dose response (AID 1347065; cut-off not given, nearly all actives have AC50 up to about 26 µM;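 further: cells exposed to compound for 48 hours before ATP readout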). The following applies: CellTiter-Glo ATP luminescence.
Assay [6] is described as follows: SU-DIPG-VI glioma cell viability, MIPE4.0 library, CellTiter-Glo luminescence, qHTS (AID 1347066; cut-off not given, nearly all actives have AC50 up to about 30 µM;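 further: cells exposed to compound for 48 hours before readout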). The following applies: CellTiter-Glo ATP luminescence.
Assay [7] can be described thus: JHH-DIPG-1 glioma cell viability, MIPE5.0 library, CellTiter-Glo luminescence, qHTS (AID 1347067; cut-off not given, nearly all actives have AC50 up to about 26 µM;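 further: cells exposed to compound for 48 hours before readout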). Conditions: JHH-DIPG-1 glioma viability, CellTiter-Glo ATP luminescence.
Assay [8] can be described thus: SU-DIPG-XXV glioma cell viability, MIPE5.0 library, qHTS (AID 1347068; cut-off not given, nearly all actives have IC50 up to about 30 µM;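 on IC50: cells exposed to compound for 48 hours before viability readout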).
Assay [9] can be described thus: sensitizers of A549 cells to miR-34 induction, primary screen, imaging, A549 dox-inducible miR-34, nuclei and caspase counts (AID 1347080;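 active means compounds whose cell count with miR-34 switched on is under 0.7 times the count with it off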). Conditions: A549 miR-34 inducible, Hoechst nuclei count, 48 h.
Assay [10] in a line: survival rescue of mitochondrial mutant cells in low glucose, primary screen, MELAS cybrids, Rieske KO mouse fibroblasts, CellTiter-Glo (AID 1508586;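 active means mean z-score across replicates of 1.96 or higher in either the MELAS or the Rieske mutant cell line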;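 further: z relative to plate mean and SD of compound and empty wells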).
A short description of assay [11]: modifiers of HSF1 nuclear foci, imaging, Selleck Cancer Library (AID 1347162; in the data active means plate-normalised HSF1 focus index below about 0.46). The following applies: human cells, at 10 µM; SSMD: measured here: HSF1 foci SSMD mean; cell count: measured here: cell number; plate-normalised HSF1 focus index: stronger effect = lower value.
Assay [12] in a line: ovarian cancer cell viability with rucaparib, profiling panel, oncology-focused library, rucaparib conditional (AID 1508598). Conditions: patient-derived ovarian cancer cells, CellTiter-Glo viability, 144 h, stronger effect = lower value.
The mark [13] stands for this setting: stronger effect = lower value, cell number ratio, induced over uninduced.
The mark [14] stands for this setting: measured here: relative caspase fold change +Dox/-Dox.
The mark [15] stands for this setting: measured here: total cells with miR-34 induction, stronger effect = lower value.
[16] abbreviates: measured here: total cells without miR-34 induction.
[17] abbreviates: MELAS cybrid survival, CellTiter-Glo 48 h, stronger effect = higher value.
Where [18] appears, read: Rieske KO mouse fibroblast survival, CellTiter-Glo 72 h.

Results filed as inconclusive are left out. The source made the active and inactive calls.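 How the source made its calls, unless noted: active means normalized viability below 100% at a tested concentration; inactive means the rest.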

For `O=C(NCCCCN1CCOCC1)c1cc2ccccc2o1`, the outcome in assay [1], in [2], in assay [3], in assay [4], in assay [5] and in [6] was inactive. For the same compound, in assay [8], the result was inactive. Further, in [7], the AC50 is 23.5 µM (active).
For the compound `Cc1ccc(NC(=O)Nc2cc(C(F)(F)F)ccc2F)cc1Nc1ccc2c(c1)NC(=O)/C2=C\c1ccc[nH]1`, the concentration at half-maximal activity (AC50) in assay [1] was 18.7 µM (active); in assay [2] it was 18.7 µM (active); in assay [3], 4.18 µM (active); in [4], 8.33 µM (active); in assay [5], 6.61 µM (active); in assay [6], 3.72 µM (active). For the same compound, in assay [7], the concentration at half-maximal activity (AC50) was 10.5 µM (active). Moreover, the IC50 in assay [8] is 9.34 µM (active).
Take `CCc1ccc(/C=C2/SC(=S)NC2=O)cc1`: the compound was classed as inactive in assay [1], in assay [2], in [3], in [4], in [5] and in [6]. For the same compound, the outcome in assay [7] and in [8] was inactive. The fold change in [9] (setting [13]) is 1 (inactive); in assay [9] (setting [14]) it was 1.81. In addition, the cell count in assay [9] (setting [15]) was 8940; in assay [9] (setting [16]) it was 8930.
`CCOC(=O)C1=C[C@@H](OC(CC)CC)[C@H](NC(C)=O)[C@@H](N)C1`: the outcome in assay [1], in [2], in [3], in [4], in assay [5] and in assay [6] was inactive. In addition, the call in [7] and in [8] was inactive. For the same compound, the values for the fold change in assay [9] (setting [13]) and in assay [9] (setting [14]) were 0.9 (inactive) and 1.08, respectively. In addition, the figures for the cell count in assay [9] (setting [15]) and in [9] (setting [16]) were 9340 and 10400, respectively. Moreover, the z-score was 0.348 (inactive) in [10] (setting [17]) and -0.618 in assay [10] (setting [18]).
As for `Nc1ncnc2c1c(-c1cccc(OCc3ccccc3)c1)cn2C1CC(CN2CCCC2)C1` (configuration not stated), the AC50 is 16.6 µM (active) in assay [1]; 20.9 µM (active) in assay [2]; 20.9 µM (active) in assay [3]; 1.18 µM (active) in assay [4]; 0.934 µM (active) in assay [5]; 1.18 µM (active) in [6]. The AC50 in [7] was 18.6 µM (active). Also, in [8], the IC50 is 4.68 µM (active). Further, the results for the fold change in [9] (setting [13]) and in [9] (setting [14]) were 1.06 (inactive) and 0.675, respectively. Besides, the cell count in assay [9] (setting [15]) is 1510; in [9] (setting [16]), 1430. In addition, the z-score in assay [10] (setting [17]) is -0.449 (inactive); in assay [10] (setting [18]), 0.635.
Regarding `CCCCN1CCC(CNC(=O)c2c3n(c4ccccc24)CCCO3)CC1`, the AC50 in [1] was 6.62 µM (active); in [3], 16.6 µM (active). In [2], the compound was classed as inactive.
As to `Cc1cc(OCCCc2c(C(=O)O)n(Cc3cccnc3)c3c(-c4c(COc5ccc(N6CCN([S+](C)(=O)[O-])CC6)cc5)nn(C)c4C)cccc23)cc(C)c1Cl`, the compound was classed as inactive in assay [1] and in assay [2]. In addition, the half-maximal activity concentration (AC50) in assay [3] is 20.9 µM (active).
In the case of `O=S(=O)(N=Cc1c(O)ccc2ccccc12)c1cccs1`, the compound was called inactive in assay [1] and in assay [2]. Also, the AC50 in assay [3] was 9.35 µM (active).
Consider `CCOC(=O)N1CCN(/[N+]([O-])=N/Oc2ccc([N+](=O)[O-])cc2C#N)CC1`, for which the outcome in assay [1] was inactive. The AC50 in assay [2] is 1.32 µM (active).
As for `CC(C)n1nc(-c2ccc3oc(N)nc3c2)c2c(N)ncnc21`, the AC50 in assay [1] is 9.35 µM (active); in assay [2], 8.33 µM (active); in assay [3] it was 3.72 µM (active); in assay [4] it was 1.18 µM (active); in assay [5], 0.0661 µM (active); in assay [6] it was 18.7 µM (active). Besides, the AC50 in assay [7] was 1.18 µM (active). Moreover, in [8], the half-maximal inhibitory concentration (IC50) was 4.17 µM (active). In addition, the fold change in assay [9] (setting [13]) is 0.877 (inactive); in assay [9] (setting [14]), 0.45. The cell count in assay [9] (setting [15]) was found to be 2980; in assay [9] (setting [16]) it was 3400; in assay [11], 6620. Also, the SSMD in assay [11] came out at 0.57. Moreover, the plate-normalised HSF1 focus index in [11] was 1.03 (inactive). For the same compound, the z-score in assay [10] (setting [17]) was 2.73 (active); in assay [10] (setting [18]), -2.58. The viability in assay [12] (at 0.000305 µM, OCI-C5x cells, with rucaparib 10 µM, 100% = cells with rucaparib alone) is 109% (inactive); in assay [12] (at 0.000305 µM, OCI-C5x cells, without rucaparib), 109% (inactive); in [12] (at 0.000305 µM, OCI-P5x cells, with rucaparib 20 µM, 100% = cells with rucaparib alone), 96.2% (active); in assay [12] (at 0.000305 µM, OCI-P5x cells, without rucaparib), 92.8% (active); in assay [12] (at 0.00122 µM, OCI-C5x cells, with rucaparib 10 µM, 100% = cells with rucaparib alone), 113% (inactive); in [12] (at 0.00122 µM, OCI-C5x cells, without rucaparib), 121% (inactive). In addition, the viability is 92.7% (active) in assay [12] (at 0.00122 µM, OCI-P5x cells, with rucaparib 20 µM, 100% = cells with rucaparib alone); 90.7% (active) in [12] (at 0.00122 µM, OCI-P5x cells, without rucaparib); 100% (inactive) in assay [12] (at 0.00488 µM, OCI-C5x cells, with rucaparib 10 µM, 100% = cells with rucaparib alone); 123% (inactive) in assay [12] (at 0.00488 µM, OCI-C5x cells, without rucaparib); 80.8% (active) in [12] (at 0.00488 µM, OCI-P5x cells, with rucaparib 20 µM, 100% = cells with rucaparib alone); 79.2% (active) in [12] (at 0.00488 µM, OCI-P5x cells, without rucaparib). Besides, the viability in assay [12] (at 0.0195 µM, OCI-C5x cells, with rucaparib 10 µM, 100% = cells with rucaparib alone) is 87.5% (active); in assay [12] (at 0.0195 µM, OCI-C5x cells, without rucaparib), 88.1% (active); in assay [12] (at 0.0195 µM, OCI-P5x cells, with rucaparib 20 µM, 100% = cells with rucaparib alone), 56.8% (active); in [12] (at 0.0195 µM, OCI-P5x cells, without rucaparib), 52.8% (active); in assay [12] (at 0.0781 µM, OCI-C5x cells, with rucaparib 10 µM, 100% = cells with rucaparib alone), 70.4% (active); in [12] (at 0.0781 µM, OCI-C5x cells, without rucaparib), 62.2% (active). The viability in assay [12] (at 0.0781 µM, OCI-P5x cells, with rucaparib 20 µM, 100% = cells with rucaparib alone) is 43.5% (active); in [12] (at 0.0781 µM, OCI-P5x cells, without rucaparib), 37.2% (active); in assay [12] (at 0.313 µM, OCI-C5x cells, with rucaparib 10 µM, 100% = cells with rucaparib alone), 61.9% (active); in assay [12] (at 0.313 µM, OCI-C5x cells, without rucaparib) it was 55.6% (active); in assay [12] (at 0.313 µM, OCI-P5x cells, with rucaparib 20 µM, 100% = cells with rucaparib alone), 36.9% (active); in [12] (at 0.313 µM, OCI-P5x cells, without rucaparib) it was 26.5% (active). The viability in [12] (at 1.25 µM, OCI-C5x cells, with rucaparib 10 µM, 100% = cells with rucaparib alone) was 51.8% (active); in [12] (at 1.25 µM, OCI-C5x cells, without rucaparib), 47.4% (active); in [12] (at 1.25 µM, OCI-P5x cells, with rucaparib 20 µM, 100% = cells with rucaparib alone), 29% (active); in [12] (at 1.25 µM, OCI-P5x cells, without rucaparib), 22.9% (active); in assay [12] (at 5 µM, OCI-C5x cells, with rucaparib 10 µM, 100% = cells with rucaparib alone) it was 39% (active); in assay [12] (at 5 µM, OCI-C5x cells, without rucaparib) it was 31.9% (active). In addition, the viability in assay [12] (at 5 µM, OCI-P5x cells, with rucaparib 20 µM, 100% = cells with rucaparib alone) was 19.5% (active); in [12] (at 5 µM, OCI-P5x cells, without rucaparib) it was 15.8% (active).
Turning to `CCN(c1cc(-c2ccc(CN3CCOCC3)cc2)cc(C(=O)NCc2c(C)cc(C)[nH]c2=O)c1C)C1CCOCC1`, the result in [8] was inactive. For the same compound, the fold change in assay [9] (setting [13]) is 0.946 (inactive); in assay [9] (setting [14]), 0.487. The cell count was 7910 in assay [9] (setting [15]) and 8360 in assay [9] (setting [16]). The values for the z-score in assay [10] (setting [17]) and in [10] (setting [18]) were -0.348 (inactive) and -0.95, respectively.
Consider `CN(C)C1CCN(C(=O)c2ccc(NC(=O)Nc3nc(N4CCOCC4)nc(N4CCOCC4)n3)cc2)CC1`, for which the concentration at half-maximal activity (AC50) in assay [1] was 0.833 µM (active); in [2], 0.166 µM (active); in assay [3], 0.0469 µM (active); in [4], 0.525 µM (active); in [5] it was 0.295 µM (active); in assay [6] it was 0.264 µM (active). Besides, in assay [7], the AC50 was 0.525 µM (active). Also, the IC50 in [8] was 0.934 µM (active).
For the compound `C[C@@]12C(=O)OC(=O)[C@@]1(C)C1CCC2O1`, the values for the AC50 in assay [1], in [2] and in [3] were 1.66 µM (active), 2.64 µM (active) and 1.48 µM (active), respectively.
`CN1C(=O)C[C@H](C(=O)N[C@@H](Cc2cnc[nH]2)C(=O)N2CCC[C@H]2C(N)=O)NC1=O`: the compound was classed as inactive in assay [1].
As to `C[C@@H]1CCO[C@H]2Cn3cc(C(=O)NCc4ccc(F)cc4F)c(=O)c(O)c3C(=O)N12`, the call in [1] and in assay [2] was inactive.
